{
  "source": "PubChem BioAssay AID2825",
  "about": "(Sanford-Burnham Center for Chemical Genomics, 2010)",
  "note": "Among all 330,000 compounds or so, about 1,300 (0.39%) were called active. Many of the other results were omitted from the sample, so actives are more common in it than they were. A number with no mark means an inactive call.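 How the source made its calls: active means inhibition of 50% or more; inactive means inhibition below 50%.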",
  "data": [
    {"test": "NALP3 inflammasome inhibitors in reconstituted yeast, primary screen, luminescence, uHTS (AID 2825);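 further: plate controls were induced DMSO wells for no effect and uninduced yeast grown without galactose for full effect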", "conditions": "Yeast reconstituted NLRP3/ASC/caspase-1, beta-gal luminescence, 24 h; at 10 µM; stronger effect = higher value", "values": [
      {"smiles": "COC(=O)CCNC(=O)c1ccc2[nH]c(C)c(C)c2c1", "inhibition": "-4.49%"},
      {"smiles": "O=C(NC1CCC(O)CC1)c1ccccc1OCc1ccc(F)cc1", "note": "(configuration not stated)", "inhibition": "1.97%"},
      {"smiles": "CCOc1ccc(OCC)c(-c2c(=O)n(OCc3ccc(Cl)cc3)c3ccccc3[n+]2[O-])c1", "inhibition": "3.29%"},
      {"smiles": "C/C(=N/OC(=O)c1ccc(Br)cc1)c1ccc(C)cc1", "inhibition": "25.5%"},
      {"smiles": "CC(=O)N1CCN(CCN=CC2=C(O)CC(C)(C)CC2=O)CC1", "inhibition": "32.1%"},
      {"smiles": "Nc1c(-c2cccc(Cl)c2)cnn1-c1cccc([N+](=O)[O-])c1", "inhibition": "50.4% (active)"},
      {"smiles": "O=C(CN1C(=O)C2C3C=CC(C3)C2C1=O)Nc1nc(-c2ccccn2)cs1", "note": "(configuration not stated)", "inhibition": "2.29%"},
      {"smiles": "CSc1ncnc2sc(C)c(C)c12", "inhibition": "11.2%"},
      {"smiles": "Cc1csc(NC(=S)Nc2cccc(Cl)c2)n1", "inhibition": "53.8% (active)"},
      {"smiles": "CCOc1ccc(-n2c(SCC(=O)OC)nc3sc4c(c3c2=O)CCN(C)C4)cc1", "inhibition": "-6.96%"},
      {"smiles": "CN(C)CCCNC(=O)/C=C/c1ccc(OCc2c(F)cccc2Cl)cc1", "inhibition": "20.8%"},
      {"smiles": "Oc1c(Cl)cc(Cl)c(Cl)c1Cc1c(O)c(Cl)cc(Cl)c1Cl", "inhibition": "95.9% (active)"},
      {"smiles": "CC(C)(c1ccccc1)c1ccc(OCCN)cc1", "inhibition": "54.5% (active)"},
      {"smiles": "O=C(COC(=O)c1ccccc1SCC(=O)N1CCCC1)Nc1ccccc1OC(F)F", "inhibition": "19.4%"},
      {"smiles": "OCCC1CN(Cc2cnc(-c3ccccc3)s2)CCN1CCc1ccccc1", "note": "(configuration not stated)", "inhibition": "1.33%"},
      {"smiles": "O=C(c1ccncc1)N1CCN(S(=O)(=O)c2cc(C(F)(F)F)cc(C(F)(F)F)c2)CC1", "inhibition": "6.83%"},
      {"smiles": "CC(=O)NC(CC(=O)Nc1ccc(S(=O)(=O)N2CCOCC2)cc1)c1ccccc1", "note": "(configuration not stated)", "inhibition": "8.22%"},
      {"smiles": "Cn1nccc1/C=N\\NC(=O)c1ccc(Cl)cc1", "inhibition": "19.2%"},
      {"smiles": "CC(C)Sc1ncnc2c1cnn2-c1ccccc1", "inhibition": "50.5% (active)"},
      {"smiles": "Cc1ccc(C)c(N2CCN(C(=O)Cn3ncn4cccc4c3=O)CC2)c1", "inhibition": "-5.29%"},
      {"smiles": "Cc1nn(Cc2ccccc2)c(C)c1C(=O)N1CCN(CC(=O)Nc2ccccc2Cl)CC1", "inhibition": "14.5%"},
      {"smiles": "O=C(CCC(=O)OCc1ccc(Cl)cc1)Nc1ccccc1", "inhibition": "21%"},
      {"smiles": "CCc1noc(C)c1C(=O)Nc1nc(-c2ccccc2)cs1", "inhibition": "45.9%"},
      {"smiles": "CN(C)S(=O)(=O)Oc1ccccc1C(=O)Nc1ccccc1Cl", "inhibition": "-4.11%"},
      {"smiles": "CCc1noc(C)c1C(=O)Nc1nc2ccc(OC)cc2s1", "inhibition": "70.8% (active)"},
      {"smiles": "O=C(COC(=O)c1cc[n+]([O-])cc1)Nc1ccc(Cl)c(C(F)(F)F)c1", "inhibition": "-2.4%"},
      {"smiles": "O=C(COc1cccc(F)c1)Oc1ccc(C(=O)c2ccccc2)cc1", "inhibition": "-40.2%"}
    ]}
  ]
}
